“And” between values parts separate entries of the source, which are not always exact repeats. Equal entries are not always repeated. The panel holds about 79,000 compounds, 15% with a hit somewhere; the sample as a whole holds those more often. Unmarked numbers belong to inactive results. The source made the active and inactive calls. No stated cut-off is given here; in the data, active means growth inhibition above about 70%; inactive means the rest.
Assays:
[1] = NCI Yeast Anticancer Drug Screen. Data for the rad50 strain (AID 155);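 further: 0% = growth of vehicle-only cultures of the same strain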; conditions: S. cerevisiae rad50 strain growth inhibition, hits give high values
Procedure, shortened: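 A DNA repair-deficient yeast mutant serves as the test organism; compound-induced growth inhibition is calculated against vehicle-treated cells.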

[2] = NCI Yeast Anticancer Drug Screen. Data for the mec2-1 strain (AID 157); conditions: S. cerevisiae mec2-1 strain, hits give high values
Procedure, shortened: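 Readout is yeast growth inhibition, normalised to vehicle-treated controls, in the mec2-1 strain exposed to compound.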

[3] = NCI Yeast Anticancer Drug Screen. Data for the sgs1 mgt1 strain (AID 161);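 further: 0% = growth of cultures given vehicle only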; conditions: S. cerevisiae sgs1 mgt1 strain, hits give high values
Procedure, shortened: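 Growth of a repair-deficient yeast mutant was monitored after compound treatment and expressed as inhibition relative to vehicle-treated cultures.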

[4] = NCI Yeast Anticancer Drug Screen. Data for the cln2 rad14 strain (AID 165);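 further: 0% = growth equal to vehicle treated cultures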; conditions: S. cerevisiae cln2 rad14 strain, hits give high values
Procedure, shortened: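 Relative to vehicle controls, growth inhibition of compound-treated cln2 rad14 yeast was recorded.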

[5] = NCI Yeast Anticancer Drug Screen. Data for the bub3 strain (AID 167); conditions: S. cerevisiae bub3 mutant strain, hits give high values
Procedure, shortened: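 Inhibition values come from growth of compound-treated mutant yeast normalised to vehicle-treated controls.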

[6] = NCI Yeast Anticancer Drug Screen. Data for the mlh1 rad18 strain (AID 175); conditions: S. cerevisiae mlh1 rad18 strain growth inhibition, hits give high values
Procedure, shortened: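 Test agents were incubated with a yeast strain of defined genotype (DNA damage repair defect). Inhibition of growth was derived by comparison with vehicle-exposed cultures.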

[7] = at 5.0 µM (retest, dose inferred, filed as 0.5)
[8] = at 50.0 µM (retest, dose inferred, filed as 5.0)

SMILES | growth inhibition [1, 7] | growth inhibition [1, 8] | growth inhibition ([1]; at 50.0 µM) | growth inhibition [2, 7] | growth inhibition [2, 8] | growth inhibition ([2]; at 50.0 µM) | growth inhibition [3, 7] | growth inhibition [3, 8] | growth inhibition ([3]; at 50.0 µM) | growth inhibition [4, 7] | growth inhibition [4, 8] | growth inhibition ([4]; at 50.0 µM) | growth inhibition [5, 7] | growth inhibition [5, 8] | growth inhibition ([5]; at 50.0 µM) | growth inhibition [6, 7] | growth inhibition [6, 8] | growth inhibition ([6]; at 50.0 µM)
COC1(OC)C(Cl)=C(Cl)C(Cl)=C1Cl | 9% | 95% (active) | 46.4% | -2% | 84% (active) | 46.5% | -1% | 91% (active) | 75.2% (active) | 0% | 42% | -9.85% | 2% | 89% (active) | 58.8% | 4% | 76% (active) | 78.8% (active)
CCOC(=S)S | 43% | 99% (active) | 98.9% (active) | 17% | 100% (active) | 99.6% (active) | 4% | 99% (active) | 99.5% (active) | 12% | 66% | 95.8% (active) | 29% | 99% (active) | 99.2% (active) | 31% | 99% (active) | 99.2% (active)
CC(C)O.CC(C)O.OCCN(CCO)CCO.OCCN(CCO)CCO.[Ti+2] | 19% | 36% | 60% | 44% | 96% (active) | 31.6% | 11% | 20% | 52.9% | 34% | 70% (active) | 4.3% | 99% (active) | 99% (active) | 39.2% | 22% | 39% | 44.2%
O=[As]c1ccc([N+](=O)[O-])cc1 (configuration not stated) | 80% (active) | 100% (active) | 99.6% (active) | 89% (active) | 100% (active) | 99.7% (active) | 39% | 99% (active) | 99.7% (active) | 58% | 98% (active) | 98.9% (active) | 99% (active) | 100% (active) | 99.3% (active) | 89% (active) | 99% (active) | 99.5% (active)
N#C[S-].[Nd+3].c1cnc2c(c1)ccc1cccnc12.c1cnc2c(c1)ccc1cccnc12.c1cnc2c(c1)ccc1cccnc12 | 91% (active) | 99% (active) | 93% (active) | 98% (active) | 100% (active) | 94.8% (active) | 98% (active) | 99% (active) | 94.2% (active) | 93% (active) | 98% (active) | 93.7% (active) | 98% (active) | 99% (active) | 93.2% (active) | 98% (active) | 99% (active) | 92.8% (active)
O=C(COc1ccc(Cl)c(Cl)c1)N(Cc1ccccc1)Cc1ccc[n+](Cc2ccc(S(=O)(=O)F)cc2)c1 | 4% | 99% (active) | 43.5% | -59% | 100% (active) | 51.9% | 1% | 100% (active) | 53.6% | 5% | 98% (active) | 56.9% | 3% | 99% (active) | 52.5% | 4% | 99% (active) | 59.4%
Oc1cccc2cccnc12 (tested in a mixture with another compound) | -6% | 2% | 73.5% (active) | -5% | -6% | 83.8% (active) | -4% | 2% | 64% | -6% | -10% | -20.8% | -5% | -4% | 89.8% (active) | 0% | -15% | 85.5% (active)
CCC1(O)CC(OC2CC(N(C)C)C(OC3CC4OC5CC(=O)C(C)OC5OC4C(C)O3)C(C)O2)c2c(cc3c(c2O)C(=O)c2c(O)ccc(O)c2C3=O)C1C(=O)OC (configuration not stated) | 88% (active) and 93% (active) | 97% (active) and 98% (active) | 89.9% (active) and 87.5% (active) and 91.9% (active) | 71% (active) and 96% (active) and 95% (active) | 98% (active) | 90% (active) and 89.7% (active) and 92% (active) | 89% (active) and 79% (active) and 93% (active) | 98% (active) and 97% (active) | 91% (active) and 90% (active) | 73% (active) and 85% (active) and 86% (active) | 96% (active) and 97% (active) | 88% (active) and 87.9% (active) and 91.4% (active) | 93% (active) and 92% (active) | 98% (active) and 97% (active) | 88.6% (active) and 87.2% (active) and 84.8% (active) | 92% (active) and 96% (active) and 94% (active) | 97% (active) and 96% (active) and 98% (active) | 89.8% (active) and 86% (active) and 89.9% (active)
COC1NC(=O)NC(=O)C1=[N+]=[N-] (configuration not stated) | -152% | -50% | 31.6% | -44% | -39% | 9.25% | -60% | -33% | 1.3% | -54% | -55% | 27.6% | -58% | -55% | -17.7% | -120% | -136% | 21.9%

Source: PubChem BioAssay (NCI)
